Binding response (% of DMSO) data for 55 compounds are collected here from PubChem BioAssay AID588466 (NMMLSC, 2011).

Each structure is given as a SMILES string. In all, about 2,100 compounds went through this assay and about 30 (1%) were called active. Not all results are given here. Values without a mark were called inactive.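 How the source made its calls: active means compounds whose mean binding response over two repeats is below 75% of the DMSO control; inactive means the rest.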

In this assay the target is Desmoglein-3 (Homo sapiens) (UniProt P32926). As to the kind of experiment: blockers of pemphigus antibody–desmoglein-3 interaction – biochemical, cherry pick 1, bead-based, flow cytometry, confirmation (AID 588466).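 Further: 100% = 2% DMSO vehicle and 0% = excess soluble DSG3 blocking control.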 The settings on record: Protein G beads with DSG3, scFv-GFP binding, at 10 µM, active compounds read low. In general terms: In flow cytometry, cells or beads pass a laser one at a time.
Chain of Desmoglein-3 (Homo sapiens) (P32926 whole entry, looked up): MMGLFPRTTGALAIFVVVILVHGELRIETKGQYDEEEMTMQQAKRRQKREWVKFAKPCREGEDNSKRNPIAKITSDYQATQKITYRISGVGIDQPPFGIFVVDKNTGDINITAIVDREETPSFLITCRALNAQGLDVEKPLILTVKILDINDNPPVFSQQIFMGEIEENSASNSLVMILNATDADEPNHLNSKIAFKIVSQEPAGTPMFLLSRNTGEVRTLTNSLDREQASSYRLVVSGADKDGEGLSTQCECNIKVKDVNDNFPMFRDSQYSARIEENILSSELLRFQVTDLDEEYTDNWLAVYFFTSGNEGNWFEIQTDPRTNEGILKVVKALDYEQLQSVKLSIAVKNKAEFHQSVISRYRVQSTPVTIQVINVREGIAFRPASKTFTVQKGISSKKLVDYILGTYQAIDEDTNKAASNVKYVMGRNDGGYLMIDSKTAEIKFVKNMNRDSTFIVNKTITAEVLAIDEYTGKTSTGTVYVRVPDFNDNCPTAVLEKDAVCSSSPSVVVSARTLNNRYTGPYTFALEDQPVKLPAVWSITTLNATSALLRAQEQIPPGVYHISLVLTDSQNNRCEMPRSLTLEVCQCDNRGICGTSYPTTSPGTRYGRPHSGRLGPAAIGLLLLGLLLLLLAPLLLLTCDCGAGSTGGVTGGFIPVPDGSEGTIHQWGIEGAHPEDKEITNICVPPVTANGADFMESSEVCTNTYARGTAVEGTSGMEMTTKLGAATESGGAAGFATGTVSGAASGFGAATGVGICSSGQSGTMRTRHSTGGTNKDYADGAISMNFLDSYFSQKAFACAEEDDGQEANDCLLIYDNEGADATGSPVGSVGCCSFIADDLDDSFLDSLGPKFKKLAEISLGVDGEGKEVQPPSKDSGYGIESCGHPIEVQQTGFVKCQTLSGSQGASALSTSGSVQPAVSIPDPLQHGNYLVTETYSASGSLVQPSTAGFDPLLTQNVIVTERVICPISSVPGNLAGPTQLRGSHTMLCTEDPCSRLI
For the compound `Cc1c(C(=O)N2CCN(c3ccc(F)cc3)CC2)sc2nc(-c3ccccc3)cn12`, the binding response (% of DMSO) is 101%. In the case of `CCOc1cccc(C(=O)Nc2ccc(N3CCN(S(C)(=O)=O)CC3)cc2)c1` it was 90.8%. With `CCn1nc(C(=O)OCc2c(C)noc2C)c2ccccc2c1=O`, the binding response (% of DMSO) is 104%. In the case of `O=C(CSc1n[nH]c(-c2ccco2)n1)Nc1ccccc1Cl` it was 101%; in that of `CN(C)S(=O)(=O)c1cccc(NC(=O)COC(=O)c2cc3ccccc3oc2=O)c1`, 90.6%. In the case of `Cc1nc2scc(C)n2c(=O)c1S(=O)(=O)NCc1ccc(F)cc1` it was 107%. The result for `CC(=O)c1cc2c(cc1NC(=O)c1ccc(Cl)cc1)OCCO2` reads 87.5%. With `COc1cccc(C(=O)Nc2cc(-c3cn4cccnc4n3)ccc2C)c1`, the binding response (% of DMSO) was 102%.

`COc1cccc(C(=O)NCc2ccc3c(c2)cc(C)n3C)c1`: the binding response (% of DMSO) was 109%. In the case of `Cc1ccc(NS(=O)(=O)c2ccc3c(c2)n(C)c(=O)n3C)cc1` it was 100%; in that of `CC(=O)C1=C(O)CC(c2ccccc2)CC1=NCCc1c(C)[nH]c2ccc(C)cc12` (stereo not given), 96.5%. In the case of `O=C(O)C1(Nc2ccc(Br)cc2)CCCC1` it was 98.6%.

For the compound `CCN(CC(=O)Nc1ccc(S(=O)(=O)N2CCCCC2)cc1)Cc1ccccc1`, the binding response (% of DMSO) was 98%. The result for `COc1ccc(CCNC(=O)COc2cccc(-n3cnnn3)c2)cc1` reads 108%; that for `O=C(Oc1cccc(C(=S)N2CCOCC2)c1)c1ccccc1`, 94.4%. The result for `Cc1ccc(NS(=O)(=O)c2ccc3c(c2)oc(=O)n3C)cc1F` reads 99.5%; that for `Cc1nnc(NC(=O)c2ccc(-c3ccc(Cl)cc3)o2)s1`, 104%.

`O=C(CSc1nnc(CNC(=O)c2ccc(F)cc2)o1)Nc1nccs1`: the binding response (% of DMSO) is 99.5%. As for `CCOc1ccc2c(c1)C(NC(C)=O)C(=O)N2CCN1CCOCC1` (stereo not given), the binding response (% of DMSO) was 97.4%. In the case of `COc1ccc(CCN2CC(C(=O)OCC(=O)NC(Cc3ccccc3)C(C)=O)CC2=O)cc1OC` (stereo not given) it was 102%; in that of `COC(=O)[C@]1(C)N[C@H](CN(C)C(=O)Nc2ccc(OC)cc2)[C@@H]2C(=O)N(C)C(=O)[C@@H]21`, 95.3%.

Turning to `CCOC(=O)CSc1nnc(-c2ccccc2NC(=O)c2ccccc2)o1`, the binding response (% of DMSO) was 95%. The result for `COc1ccc(CC(=O)OCC(=O)NCc2ccc3c(c2)OCO3)cc1OC` reads 99.5%. The result for `COc1ccc(CCN2C(=O)C(Oc3ccccc3C)C2c2ccc3c(c2)OCO3)cc1OC` (stereo not given) reads 101%; that for `Cc1ccc(NC(=O)Nc2ccc3c(c2)OCO3)nc1`, 101%. The result for `CCOC(=O)c1nn(-c2ccccc2)c(=O)c2c(NC(C)=O)scc12` reads 111%.

Turning to `CCN1C(=O)[C@H]2[C@@H](c3ccc(C)cc3)N3C(=O)N(c4ccc(OC)cc4)C(=O)[C@@]3(Cc3ccccc3)[C@H]2C1=O`, the binding response (% of DMSO) was 98.4%. With `CCOC(=O)c1cc(-c2ccc(/C=C3/C(=O)N(c4ccc(C(=O)O)cc4)N=C3C)o2)ccc1Cl`, the binding response (% of DMSO) was 54.4% (active). In the case of `C=C(Br)CN1[C@@H](Cc2ccccc2)[C@H](O)[C@@]23C=C[C@@H](C[C@@H]2S1(=O)=O)O3` it was 101%; in that of `CCOC(=O)c1ccc(-c2nnc(-c3ccc(Cl)cc3Cl)o2)cc1`, 100%. In the case of `Cc1cc(NC(=O)CSc2nccn2-c2ccc(Cl)cc2)no1` it was 103%; in that of `CCN(CC)CC(=O)NN=C(c1ccccc1)c1ccccc1`, 100%; in that of `CSCCC(NC(=O)C1CCC(C)CC1)C(=O)OCC(=O)c1ccc(Cl)cc1` (stereo not given), 107%. With `COc1ccc(OC)c(NC(=O)NCCc2cccc(Cl)c2)c1`, the binding response (% of DMSO) is 100%. In the case of `CCOc1ccc(C(=O)Nc2cccc3cccnc23)cc1` it was 93%.

For the compound `NS(=O)(=O)c1ccc(NC(=O)c2ccc(F)cc2F)c(NC(=O)c2ccc(F)cc2F)c1`, the binding response (% of DMSO) was 104%.

With `CC(=O)Nc1ccc(S(=O)(=O)NCc2ccc3c(c2)cc(C)n3C)cc1`, the binding response (% of DMSO) is 99.3%.

With `CC(=O)Nc1ccc(C(=O)OCC(=O)c2ccc(S(=O)(=O)N3CCCCC3)cc2)cc1`, the binding response (% of DMSO) is 110%.

As for `O=C(c1cc(S(=O)(=O)N2CCOCC2)ccc1F)N1CCCc2ccccc21`, the binding response (% of DMSO) is 104%. In the case of `O=C(COc1ccccc1Cl)NCCNC(=O)c1ccccn1` it was 101%; in that of `O=C(Nc1cc(Cl)ccc1-n1cncn1)c1cn2ccccc2n1`, 111%. In the case of `COc1ccc(-c2ccc(-c3nc4c(c(=O)[nH]c(=O)n4Cc4ccccc4)n3C)o2)c([N+](=O)[O-])c1` it was 87.1%; in that of `COc1ccc(NC(=O)c2cc(-c3ccco3)nc3ccccc23)cc1`, 74.5%; in that of `COc1ccc(CCn2nnnc2C(C(C)C)N2CCN(c3ncccn3)CC2)cc1OC` (stereo not given), 96.4%. The result for `C[C@H](CO)N1C[C@H](C)[C@@H](CN(C)Cc2ccc(-c3ccccc3)cc2)Oc2c(NS(=O)(=O)c3cn(C)cn3)cccc2C1=O` reads 98.2%; that for `O=C(CCCCCCN1C(=O)c2ccccc2C1=O)NC1CCCCC1`, 105%; that for `CC(C)Oc1ccc(C(=O)Nc2c3c(nn2-c2ccccc2)CS(=O)(=O)C3)cc1`, 96.5%. In the case of `COc1ccc(Br)c(C(=O)Nc2cccc(S(=O)(=O)N3CCOCC3)c2)c1`, the binding response (% of DMSO) is 98.5%.

As for `COc1ccc(NC(=O)CSc2nnc(Cc3ccc(C)cc3)c(=O)n2N)cc1`, the binding response (% of DMSO) was 92.4%.

For the compound `CC(C)[C@H](NC(=O)N1c2ccccc2NC(=O)[C@@H]1C(C)C)C(=O)N[C@@H](Cc1c[nH]c2ccccc12)C(=O)O`, the binding response (% of DMSO) was 105%. In the case of `C[C@H]1COC(=O)[C@@H](Cc2ccc(F)cc2)CC/C=C/C[C@@H](CC(=O)N(CCO)Cc2ccccc2)C(=O)N1` it was 104%; in that of `Cc1ccc(/C=N/N2CCN(c3ccc(Cl)cc3)CC2)o1`, 101%. In the case of `Cc1cc2oc(=O)cc(-c3ccccc3)c2c(C)c1-c1ccc(F)c(Cl)c1` it was 105%; in that of `NNc1nc2c(-c3ccc(Cl)cc3)nnn2c2ccccc12`, 91.9%. The result for `COc1ccc(-c2cn3c(C)c(C(=O)NC(C)C)sc3n2)cc1` reads 95.9%.
